The text below walks through data of the supplement of paper PMC6518042.

One test relates to Pectobacterium parmentieri SCC3193. Put plainly: DuctApe activity index (growth/respiration on compound as sole nutrient source, blank-subtracted) (activity index (0-3)); higher = stronger utilization of the compound, active = 3 or more. Conditions: nutrient role (plate category): carbon. The method, then:
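Biolog Phenotype Microarray plates PM1, PM2A (carbon), PM3 (nitrogen) and PM4 (phosphorus/sulfur) inoculated with P. parmentieri SCC3193 in M9-C minimal salts medium with Biolog dye A, and read in the OmniLog for 46 h. Each well was tested in triplicate and the experiment was run twice. DuctApe computed a blank-subtracted activity index (AV, 0-3) from the mean curves; growth is positive at AV >= 3 and negative at AV <= 2.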
For the molecule `CO[C@H]1O[C@H](CO)[C@@H](O)[C@H](O)[C@@H]1O` [a-Methyl-D-Mannoside], the DuctApe activity index was 0 (inactive).
The same measure, in the same setting: under `OC[C@H]1O[C@H](O[C@H]2[C@H](O)[C@@H](O)[C@H](O)O[C@@H]2CO)[C@H](O)[C@@H](O)[C@@H]1O` [Maltose] stands 1 (inactive).
On to `O=C(O)[C@H](O)[C@@H](O)[C@H](O)[C@H](O)CO` [D-Gluconic acid], for which the DuctApe activity index was 3 (active).

The test is the same for the next values; noted with them: nutrient role (plate category): nitrogen.
For `NCC(=O)N[C@@H](CC(N)=O)C(=O)O`, the DuctApe activity index is 1 (inactive).
With `Oc1nc(O)c2nc(O)[nH]c2n1` [Uric acid], the DuctApe activity index is 0 (inactive).
With `N[C@@H](Cc1c[nH]c2ccccc12)C(=O)O` [L-Tryptophan], the DuctApe activity index was 1 (inactive).
For the molecule `C[C@H](N)C(=O)N[C@H](C(=O)O)[C@@H](C)O`, the DuctApe activity index is 0 (inactive).
As for `C[C@H](N)C(=O)N[C@@H](CCC(N)=O)C(=O)O`, the DuctApe activity index is 1 (inactive).
With `NCCO` [Ethanolamine], the DuctApe activity index was 0 (inactive).
Turning to `CCCCCN` [N-Amylamine], the DuctApe activity index was 0 (inactive).

Staying with this test, now noted: nutrient role (plate category): phosphate & sulphur.
As to `N[C@@H](COP(=O)(O)O)C(=O)O` [O-Phospho-L-Serine], the DuctApe activity index is 2 (inactive).
As to `Nc1ncnc2c1ncn2[C@@H]1O[C@H](COP(=O)(O)O)[C@@H](O)[C@H]1O` [Adenosine 5`-Monophosphate], the DuctApe activity index is 1 (inactive).
As for `N[C@H](COP(=O)(O)O)C(=O)O` [O-Phospho-D-Serine], the DuctApe activity index was 2 (inactive).
With `O=S(O)(O)=S` [Thiosulfate], the DuctApe activity index is 0 (inactive).
Take `O=C(O)CP(=O)(O)O` [Phosphono Acetic acid]: the DuctApe activity index was 0 (inactive).
`NC(CCSCC(N)C(=O)O)C(=O)O` (configuration not stated) [Cystathionine]: the DuctApe activity index was 1 (inactive).
As for `O=c1ccn([C@@H]2O[C@H](CO)[C@@H](OP(=O)(O)O)[C@H]2O)c(=O)[nH]1` [Uridine 3`-Monophosphate], the DuctApe activity index is 2 (inactive).
Consider `NCCS(=O)O` [Hypotaurine], for which the DuctApe activity index was 1 (inactive).
For `O=S(=O)(O)SSS(=O)(=O)O` [Tetrathionate], the DuctApe activity index is 1 (inactive).
As for `N[C@@H](CCC(=O)N[C@@H](CS)C(=O)NCC(=O)O)C(=O)O` [Glutathione], the DuctApe activity index was 1 (inactive).
Still for that read-out and setting: in the case of `O=C(O)[C@H](O)[C@@H](O)[C@H](O)[C@H](O)COP(=O)(O)O` [6-Phospho-Gluconic acid] it was 2 (inactive); in that of `O=P(O)(O)O[C@H]1O[C@H](CO)[C@@H](O)[C@H](O)[C@@H]1O` [D-Mannose-1-Phosphate], 2 (inactive).
